Screening results as filed in PubChem BioAssay.
GoLoco inh red: qHTS Assay for Inhibitors of RGS12 GoLoco Motif Activity (Red Fluorophore) | Potency, µM (doses to about 61.6 µM), actives largely listed as inhibitors | Gai1:RGS12 GoLoco peptide FP, rhodamine, 10 min | AID 880, 2007 | 230,000 compounds, 0.44% hits | Guanine nucleotide-binding protein G(i) subunit alpha-1 (Homo sapiens), P63096; active means well fitted inhibition curve with a large enough effect, not every such curve was filed as active; inactive means no such curve, though single readings can be large or run the other way; further: nearly all actives have a fitted effect of over 30% in size
Target sequence (P63096 whole entry, looked up): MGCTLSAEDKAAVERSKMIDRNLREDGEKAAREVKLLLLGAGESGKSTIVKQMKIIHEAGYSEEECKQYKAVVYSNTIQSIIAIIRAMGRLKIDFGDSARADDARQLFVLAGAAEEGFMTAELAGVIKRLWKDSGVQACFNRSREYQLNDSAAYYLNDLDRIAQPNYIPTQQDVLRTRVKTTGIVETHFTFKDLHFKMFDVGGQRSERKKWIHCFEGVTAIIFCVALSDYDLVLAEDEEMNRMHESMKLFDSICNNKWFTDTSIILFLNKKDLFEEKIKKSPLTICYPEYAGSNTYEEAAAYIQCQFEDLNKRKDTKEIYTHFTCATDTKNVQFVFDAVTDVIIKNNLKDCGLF
Tau fibril FP: qHTS for Inhibitors of Tau Fibril Formation, Fluorescence Polarization; Microtubule-associated protein tau (Homo sapiens), P10636; K18 P301L tau heparin fibrillization, Alexa594 FP, 6 h; Potency, µM (highest dose often 57.7 µM), actives largely listed as inhibitors; 280,000 compounds, 0.39% hits; AID 1468, 2008; further: nearly all actives have a fitted effect of over 55% in size
Target sequence (P10636 561-689 P618L limits assumed): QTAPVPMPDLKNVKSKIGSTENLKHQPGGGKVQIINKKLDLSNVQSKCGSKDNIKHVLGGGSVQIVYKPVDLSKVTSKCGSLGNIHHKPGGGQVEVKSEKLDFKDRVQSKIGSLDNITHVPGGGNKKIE
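Human K18 P301L fragment (15 uM unlabeled plus 0.24 uM Alexa 594-labeled) in 100 mM sodium acetate pH 7 with compound, aggregation induced by 20 uM heparin for 6 hr at 37 C. ThT (30 uM) added for 1 hr, then Alexa 594 FP read.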
Tau fluor counter: Counterscreen qHTS for Inhibitors of Tau Fibril Formation, Fluorescence Polarization | tau K18 P301L Alexa594 fluorescence, heparin fibrillization | Potency, µM (series often up to 57.7 µM) | 280,000 compounds, 0.93% hits | AID 1463, 2008; further: nearly all actives have a fitted effect of over 55% in size
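Human K18 P301L tau (15 uM unlabeled plus 0.24 uM Alexa 594-labeled, final) in 100 mM sodium acetate pH 7 was mixed with compound and 20 uM heparin and incubated 6 hr at 37 C.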
TRb-SRC2 inh: qHTS for Inhibitors of the Interaction of Thyroid Hormone Receptor and Steroid Receptor Coregulator 2 | AID 1469, 2008 | 280,000 compounds, 0.065% hits | TRbeta-SRC2 peptide binding, fluorescence polarization; receptor liganded with 1 µM T3 | Potency, µM (titrated, usually from 106 µM), actives largely listed as inhibitors; further: nearly all actives have a fitted effect of over 50% in size
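TRb LBD 0.6 uM + Texas Red SRC2 peptide 20 nM, 1 uM T3, Tris buffer w/ 5% DMSO; compound pinned, 5 h RT; FP read ex 555/em 632; normalized to unbound and bound controls.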
TR SRC2 fluor cs: Total Fluorescence Counterscreen for Inhibitors of the Interaction of Thyroid Hormone Receptor and Steroid Receptor Coregulator 2. 280,000 compounds, 0.29% hits. Potency, µM (titrated, usually from 106 µM). AID 1479, 2009. TRb/SRC2 Texas Red total fluorescence interference; active means well fitted curve in either direction with a large enough effect; inconclusive means small, poorly fitted or top-dose-only effect
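Human TRb ligand-binding domain at 0.6 uM with 20 nM Texas Red SRC2 peptide in Tris buffer containing 1 uM T3 and 5% DMSO, incubated with compound 5 h at ambient temperature. Total fluorescence (555/632 nm) calculated as parallel + 2 × perpendicular.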
Tau ThT inhib: qHTS for Inhibitors of Tau Fibril Formation, Thioflavin T Binding | Microtubule-associated protein tau (Homo sapiens), P10636 | recombinant tau K18 P301L (four-repeat tau fragment), heparin-induced fibrillization, ThT fluorescence | Potency, µM (series often up to 57.4 µM), most hits filed as inhibitors | 270,000 compounds, 2.1% hits | AID 1460, 2008; further: nearly all actives have a fitted effect of over 55% in size
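In this qHTS, human K18 P301L tau is incubated with compound and heparin for 6 hr at 37 C, and Thioflavin T fluorescence then reports fibril load.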
Numbers stand for hits; - = inactive; ? = inconclusive; . = not tested or not shown; ! = not active in a repeat; [ ] = dose if it differs, or a comment. Compounds with a hit are over-represented: about 3.2% of the library has one in this group of screens. Unless noted, the call rests on the fitted dose curve; in most records, active means well fitted curve in the direction sought with a large enough effect; inconclusive means small, poorly fitted or top-dose-only effect, or another doubt; inactive means no such curve, though single readings can be large; an effect the other way counts as inactive or inconclusive.

SMILES	GoLoco inh red	Tau fibril FP	Tau fluor counter	TRb-SRC2 inh	TR SRC2 fluor cs	Tau ThT inhib
CC1CCN(S(=O)(=O)c2ccc(C(=O)Nc3ccccc3-c3nc4ccccc4[nH]3)cc2)CC1	-	28.2µM	?	-	-	-
COc1ccc(O)c(/C=N/n2c(-c3ccco3)csc2=Nc2cccnc2)c1	-	-	-	-	-	-
Cn1c(SCc2ccccc2F)nc2c([nH]c3ccccc32)c1=O	.	-	-	-	-	-
Cc1cc(C)cc(C(=O)Nc2ccc(N3CCCC3)cc2)c1	-	-	-	-	-	-
CCOc1ccccc1NC(=O)c1nn(C)c2c1CSc1ccccc1-2	.	-	11µM[quencher]	-	-	?
CCOC(=O)c1ccc(NC(=O)c2c(NC(=O)CCC(=O)O)sc3c2CCCCC3)cc1	-	-	-	-	-	?
CCN(CC)c1ccc(NC(=O)CN(C)S(=O)(=O)c2cccc3nsnc23)c(C)c1	.	-	?	-	-	?
NC(=O)CC(NC(=O)c1ccccc1)c1ccc(NCCOc2ccccc2)c([N+](=O)[O-])c1 (configuration not stated)	-	-	-	-	-	13µM
COC(=O)c1nc2n(n1)C(c1cc(OC)ccc1OC)C(C(=O)Nc1ccc(C)cc1C)=C(C)N2 (configuration not stated)	.	-	-	-	?	-
CCOC(=O)c1c(CSc2ccc(C)cc2)oc2ccc(O)cc12	-	32µM	?	-	-	?
COc1ccc(/C=C/C(=O)NCCn2c(C)cc3ccccc32)cc1OC	-	-	?	-	-	?
C=Cc1c(C)c2cc3[nH]c(cc4nc(cc5nc(cc1[nH]2)C(C)=C5CCC(=O)O)C(CCC(=O)O)=C4C)c(C)c3C=C	12.6µM!	25.1µM	15.8µM[quencher]	17.8µM	15.8µM[fluorescent]	15.8µM
CCN1C(=O)[C@H]2[C@H]3[C@H](O)[C@H](O)C/C(=N/OC[C@@H](O)COCc4ccco4)[C@H]3CC[C@@H]2C1=O	.	?	-[11.6 µM]	-[11.2 µM]	-[11.2 µM]	-[11.5 µM]
O=C(CC1NC(=O)NC1=O)Nc1ccc(Cl)cc1 (configuration not stated)	-	-	-	-	-	-
COc1cccc(OC)c1-c1cc(C(=O)NC2(C(=O)O)C3CC4CC(C3)CC2C4)nn1-c1ccc(C(=O)N(C)CCCN(C)C)cc1C(C)C (configuration not stated)	.	.	.	-	-	.
Cc1ccc(C(=O)NN2C(=O)/C(=C/c3cccn3C)SC2=S)cc1	-	-	?	-	-	5.01µM
O=C1C(NS(=O)(=O)c2cccs2)=C(N2CCN(c3cccc(C(F)(F)F)c3)CC2)C(=O)c2ccccc21	-	-	7.1µM[quencher]	-	-	4.5µM
O=C(Nc1ccc2c(c1)OCCO2)c1cccc2nc3ccccc3nc12	-	-	?	-	-	4.5µM
COC(=O)C1=C(C(=O)OC)C(c2cc(Cl)ccc2O)c2sc(=O)[nH]c2S1 (configuration not stated)	-	-	?	-	-	25µM
CCOC(=O)Cc1c(Cl)c2ccccc2[nH]c1=O	-	-	-	-	-	-
CCN1C(=O)/C(=C\c2ccco2)C(C(=O)OC)=C1C	-	-	-	-	-	?
COc1cc2c(cc1CC=C(C)C)C(=O)C[C@@H](c1ccc(O)cc1)O2	.	.	.	-	-	.
Cc1cc(N/N=C/c2ccc(O)c(C)c2O)nc(-c2ccccc2O)n1	-	?	7.9µM[quencher]	-	?	?
CCOc1ccc(-c2ccc(/C=C3/C(=N)N4C(C)=CSC4=NC3=O)o2)c([N+](=O)[O-])c1	-	-	?	?	79µM[quencher]	3.2µM
O=C1/C(=C\c2ccco2)SC(=S)N1Cc1ccccc1	-	-	?	-	-	?
CC(C)=NNc1nc(-c2ccc(N3C(=O)CCC3=O)cc2)cs1	-	?	?	-	-	17.8µM
O=C(NN1C(=O)/C(=C/c2cccs2)SC1=S)c1ccncc1	-	-	-	-	-	?
CCN(CC)c1ccc(NC(=O)c2ccccc2Br)cc1S(=O)(=O)Nc1ccccc1OC	-	?	-	-	-	25µM
CCN1/C(=C/c2ccc3cccc(C)c3[n+]2CC)Sc2ccccc21	-	?	-	-	-	?
CCOC(=O)c1cn(CC)c2ccc(S(=O)(=O)N3CC(C)CC(C)C3)cc2c1=O (configuration not stated)	-	-	-	?	45µM[fluorescent]	?
